# ChEMBL document CHEMBL1961873, “Compounds: GSK PKIS; Assays: Nanosyn kinase panel” (2012)
# Values joined by “and” are separate entries in the source; they are usually repeats but may differ in a detail not shown here. Identical values can stand only once.
# What was measured:
# [1] = target: MAP/microtubule affinity-regulating kinase 3 (Homo sapiens) (UniProt P27448); details: at 1 µM;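 further: reported values are averaged percent inhibition of MARK3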
# [2] = target: T1, MAP/microtubule affinity-regulating kinase 4 (Homo sapiens) (UniProt Q96L34); details: at 0.1 µM
# T1 sequence (whole entry): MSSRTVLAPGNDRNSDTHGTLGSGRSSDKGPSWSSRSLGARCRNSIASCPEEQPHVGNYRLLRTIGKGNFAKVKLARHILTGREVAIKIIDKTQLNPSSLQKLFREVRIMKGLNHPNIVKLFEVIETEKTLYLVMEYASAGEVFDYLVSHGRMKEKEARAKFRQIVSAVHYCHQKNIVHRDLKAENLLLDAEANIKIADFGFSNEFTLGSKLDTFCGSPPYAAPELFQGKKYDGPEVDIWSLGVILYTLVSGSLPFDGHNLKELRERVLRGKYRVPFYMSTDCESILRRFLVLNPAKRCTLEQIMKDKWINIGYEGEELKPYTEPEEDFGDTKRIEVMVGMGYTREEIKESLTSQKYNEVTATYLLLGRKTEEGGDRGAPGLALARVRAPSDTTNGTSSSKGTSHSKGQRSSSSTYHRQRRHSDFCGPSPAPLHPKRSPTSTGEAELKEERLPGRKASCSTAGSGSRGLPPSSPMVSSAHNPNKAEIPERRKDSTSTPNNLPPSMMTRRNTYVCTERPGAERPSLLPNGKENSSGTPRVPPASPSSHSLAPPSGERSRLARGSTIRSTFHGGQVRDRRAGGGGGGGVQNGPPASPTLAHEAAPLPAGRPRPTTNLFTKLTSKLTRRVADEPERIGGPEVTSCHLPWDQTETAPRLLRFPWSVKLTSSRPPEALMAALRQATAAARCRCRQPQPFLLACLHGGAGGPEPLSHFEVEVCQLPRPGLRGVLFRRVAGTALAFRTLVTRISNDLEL
# [3] = target: T1, MAP/microtubule affinity-regulating kinase 4 (Homo sapiens); details: at 1 µM
# [4] = target: Maternal embryonic leucine zipper kinase (Homo sapiens) (UniProt Q14680); details: at 0.1 µM
# Maternal embryonic leucine zipper kinase (Homo sapiens), sequence (Q14680 whole entry, looked up): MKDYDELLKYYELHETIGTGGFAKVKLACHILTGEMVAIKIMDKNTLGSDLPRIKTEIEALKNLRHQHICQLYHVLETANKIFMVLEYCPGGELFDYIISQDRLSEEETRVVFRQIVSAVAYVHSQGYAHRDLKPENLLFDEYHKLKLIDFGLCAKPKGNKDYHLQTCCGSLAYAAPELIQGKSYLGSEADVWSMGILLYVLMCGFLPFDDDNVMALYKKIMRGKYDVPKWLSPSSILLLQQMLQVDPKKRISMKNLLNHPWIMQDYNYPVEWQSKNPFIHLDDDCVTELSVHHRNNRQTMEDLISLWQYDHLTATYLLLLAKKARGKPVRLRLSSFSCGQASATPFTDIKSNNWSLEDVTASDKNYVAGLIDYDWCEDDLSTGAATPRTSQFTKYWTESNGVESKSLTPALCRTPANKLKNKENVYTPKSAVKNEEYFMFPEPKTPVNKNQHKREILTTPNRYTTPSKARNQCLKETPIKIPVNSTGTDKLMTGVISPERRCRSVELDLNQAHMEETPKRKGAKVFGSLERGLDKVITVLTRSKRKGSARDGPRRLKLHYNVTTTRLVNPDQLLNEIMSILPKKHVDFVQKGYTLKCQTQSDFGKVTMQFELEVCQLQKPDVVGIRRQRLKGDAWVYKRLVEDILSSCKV
# [5] = target: Maternal embryonic leucine zipper kinase (Homo sapiens) (UniProt Q14680); details: at 1 µM
# [6] = target: MAP kinase-interacting serine/threonine-protein kinase 1 (Homo sapiens) (UniProt Q9BUB5); details: at 0.1 µM
# MAP kinase-interacting serine/threonine-protein kinase 1 (Homo sapiens), sequence (Q9BUB5 whole entry, looked up): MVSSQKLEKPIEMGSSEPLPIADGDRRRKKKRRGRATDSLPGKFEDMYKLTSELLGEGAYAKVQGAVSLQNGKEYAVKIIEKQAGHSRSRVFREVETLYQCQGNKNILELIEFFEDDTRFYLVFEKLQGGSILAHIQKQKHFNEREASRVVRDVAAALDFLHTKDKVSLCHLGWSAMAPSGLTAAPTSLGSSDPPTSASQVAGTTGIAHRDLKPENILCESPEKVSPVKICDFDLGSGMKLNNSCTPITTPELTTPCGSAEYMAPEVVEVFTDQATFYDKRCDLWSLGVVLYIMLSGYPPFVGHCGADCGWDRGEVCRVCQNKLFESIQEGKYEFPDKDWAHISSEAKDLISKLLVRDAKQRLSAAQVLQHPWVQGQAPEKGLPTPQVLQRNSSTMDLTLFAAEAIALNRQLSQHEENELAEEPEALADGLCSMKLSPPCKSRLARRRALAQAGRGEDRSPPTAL
# [7] = target: MAP kinase-interacting serine/threonine-protein kinase 1 (Homo sapiens) (UniProt Q9BUB5); details: at 1 µM
# [8] = target: MAP kinase-interacting serine/threonine-protein kinase 2 (Homo sapiens) (UniProt Q9HBH9); details: at 0.1 µM
# MAP kinase-interacting serine/threonine-protein kinase 2 (Homo sapiens), sequence (Q9HBH9 whole entry, looked up): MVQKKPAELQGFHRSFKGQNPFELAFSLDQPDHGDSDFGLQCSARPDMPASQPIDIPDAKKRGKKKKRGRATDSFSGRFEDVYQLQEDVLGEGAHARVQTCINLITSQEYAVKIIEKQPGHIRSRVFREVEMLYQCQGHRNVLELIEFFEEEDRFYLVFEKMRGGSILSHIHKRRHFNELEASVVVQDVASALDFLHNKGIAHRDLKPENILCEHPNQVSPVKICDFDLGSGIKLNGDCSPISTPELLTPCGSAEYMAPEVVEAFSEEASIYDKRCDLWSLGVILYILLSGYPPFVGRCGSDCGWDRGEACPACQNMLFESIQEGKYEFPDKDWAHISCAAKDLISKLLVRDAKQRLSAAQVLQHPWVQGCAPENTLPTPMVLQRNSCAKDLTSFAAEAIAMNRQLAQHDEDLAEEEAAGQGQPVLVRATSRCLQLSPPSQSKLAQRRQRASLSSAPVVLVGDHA
# [9] = target: MAP kinase-interacting serine/threonine-protein kinase 2 (Homo sapiens) (UniProt Q9HBH9); details: at 1 µM
# [10] = target: Serine/threonine-protein kinase MARK2 (Homo sapiens) (UniProt Q7KZI7); details: at 0.1 µM;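 further: mean percent inhibition of PAR-1Balpha kinase activity, reported from the GSK PKIS screen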
# Serine/threonine-protein kinase MARK2 (Homo sapiens), sequence (Q7KZI7 whole entry): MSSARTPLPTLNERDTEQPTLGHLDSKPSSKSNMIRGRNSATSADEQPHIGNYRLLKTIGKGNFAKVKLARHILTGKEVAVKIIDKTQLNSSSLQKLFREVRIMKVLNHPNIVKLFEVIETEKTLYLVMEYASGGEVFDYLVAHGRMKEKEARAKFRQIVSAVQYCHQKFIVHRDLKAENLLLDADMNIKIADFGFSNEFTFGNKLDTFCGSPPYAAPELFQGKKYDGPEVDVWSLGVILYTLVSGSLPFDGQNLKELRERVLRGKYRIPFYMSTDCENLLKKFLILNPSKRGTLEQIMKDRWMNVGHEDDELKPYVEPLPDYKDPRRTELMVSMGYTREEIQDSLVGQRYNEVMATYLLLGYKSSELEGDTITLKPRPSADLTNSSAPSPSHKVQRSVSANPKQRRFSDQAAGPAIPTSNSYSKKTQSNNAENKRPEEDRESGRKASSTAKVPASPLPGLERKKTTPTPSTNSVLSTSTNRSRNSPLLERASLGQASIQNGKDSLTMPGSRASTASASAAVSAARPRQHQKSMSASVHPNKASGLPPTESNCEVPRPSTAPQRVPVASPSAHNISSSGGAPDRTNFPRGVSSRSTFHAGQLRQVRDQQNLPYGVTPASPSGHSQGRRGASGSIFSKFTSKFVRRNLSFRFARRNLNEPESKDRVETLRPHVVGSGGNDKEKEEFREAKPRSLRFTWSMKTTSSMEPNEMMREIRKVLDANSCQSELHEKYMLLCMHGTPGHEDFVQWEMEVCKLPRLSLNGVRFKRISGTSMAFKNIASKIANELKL
# MAP/microtubule affinity-regulating kinase 3 (Homo sapiens), sequence (P27448 whole entry, looked up): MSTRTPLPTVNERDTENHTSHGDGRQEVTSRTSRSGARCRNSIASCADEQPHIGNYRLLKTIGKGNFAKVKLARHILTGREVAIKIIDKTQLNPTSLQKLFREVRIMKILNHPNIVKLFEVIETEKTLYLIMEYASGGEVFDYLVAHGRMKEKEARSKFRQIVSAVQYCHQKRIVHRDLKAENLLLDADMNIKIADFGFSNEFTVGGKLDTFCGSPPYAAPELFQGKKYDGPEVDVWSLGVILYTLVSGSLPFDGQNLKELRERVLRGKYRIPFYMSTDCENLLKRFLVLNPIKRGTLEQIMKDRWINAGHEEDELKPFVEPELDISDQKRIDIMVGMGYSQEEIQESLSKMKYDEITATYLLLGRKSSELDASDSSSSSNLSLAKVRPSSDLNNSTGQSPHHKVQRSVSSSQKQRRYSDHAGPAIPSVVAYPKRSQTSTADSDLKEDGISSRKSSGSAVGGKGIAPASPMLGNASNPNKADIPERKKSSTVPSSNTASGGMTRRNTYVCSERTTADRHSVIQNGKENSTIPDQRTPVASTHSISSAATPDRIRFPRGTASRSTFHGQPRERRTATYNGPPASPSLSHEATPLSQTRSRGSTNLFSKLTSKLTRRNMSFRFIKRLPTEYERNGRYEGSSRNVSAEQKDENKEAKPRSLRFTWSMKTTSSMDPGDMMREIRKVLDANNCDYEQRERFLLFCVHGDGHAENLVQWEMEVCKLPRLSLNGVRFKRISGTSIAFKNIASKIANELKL
Structure (SMILES),inhibition [1],inhibition [2],inhibition [3],inhibition [4],inhibition [5],inhibition [6],inhibition [7],inhibition [8],inhibition [9],inhibition [10]
Nc1nonc1-c1nc2cnccc2n1C1CC1,22.6% and 19%,3.74% and 2.4%,11% and 8.22%,10.2% and 12.6%,66.9% and 71.4%,3.95% and 1.61%,9.32% and 10.2%,4.37% and 1.55%,18.2% and 15.1%,3.55% and -0.71%
Cc1c2ccc(N(C)c3ccnc(Nc4cccc(S(N)(=O)=O)c4)n3)cc2nn1C,5.76%,2.63%,5.35%,3.62%,3.67%,1.23%,4.05%,-0.12%,3.7%,1.14%
CC(C)c1ccc(-c2cc(-c3c[nH]nc3-c3ccccn3)ccn2)cc1,0.71%,-0.28%,0.5%,1.44%,3.48%,1.48%,3.11%,0.97%,2.83%,-2.82%
O=C(O[C@H]1CN[C@H](C#Cc2cc3ncnc(Nc4ccc(OCc5cccc(F)c5)c(Cl)c4)c3s2)C1)N1CCOCC1,10.1%,1.79%,0.94%,3.76%,4.67%,4.6%,11.4%,5.13%,13.2%,6.4%
CCN1CCC(C(=O)Nc2n[nH]c3nnc(-c4cccc(F)c4F)cc23)CC1,1.76%,0.44%,2.52%,-1.02%,-1.79%,1.56%,3.13%,0.51%,1.47%,-2.48%
OCCCNc1nccc(-c2c(-c3ccc(F)cc3)nn3cc(C(F)(F)F)ccc23)n1,3.84%,0.24%,2.09%,0.52%,2.27%,2.61%,6.2%,2.75%,3.6%,-1.06%
COc1ccccc1-c1cc(/C=C2\C(=O)Nc3ncc(Br)cc32)cc(Br)c1O,1.27%,2.01%,5.18%,4.33%,8.21%,4.21%,11.7%,7.61%,40.1%,-0.96%
O=C(O[C@H]1CN[C@H](C#Cc2cc3ncnc(Nc4ccc5c(cnn5Cc5ccccc5)c4)c3s2)C1)N1CCOCC1,2.28%,0.43%,2.44%,-2.54%,-1.35%,1.01%,9.35%,0.04%,11.5%,-1.65%
COc1cccc(Nc2nccc(-c3cnn4ncccc34)n2)c1,29.6%,0.65%,17.3%,5.16%,52.3%,2.14%,11.3%,3.27%,22.7%,1.23%
Cc1nnc(-c2cccc(-c3ccc(C(=O)NCC4CC4)cc3)c2)o1,7.47%,1.79%,2.85%,0.44%,6.34%,4.66%,6.32%,2.35%,6.05%,0.64%
COc1cc2c(cc1Nc1nc(Nc3cccc(F)c3C(N)=O)c3cc[nH]c3n1)N(C(=O)CN1CCN(C(C)C)CC1)CC2,3.29%,0.59%,2.06%,2.86%,18.4%,1.4%,1.42%,1.33%,4.51%,0.26%
COC(=O)Nc1nc2cc(Oc3ccc(NC(=O)Nc4ccccc4)cc3)ccc2[nH]1,2.58%,1.19%,0.89%,0.33%,2.1%,3%,6.54%,1.92%,4.02%,0.31%
CS(=O)(=O)Nc1ccc(-c2ccc3c(NC(=O)C4CC4)n[nH]c3c2)cc1,0.81%,2.19%,2.82%,2.17%,3.47%,2.36%,2.11%,1.69%,1.32%,-0.79%
CC1=C(C(=O)Nc2ccc3[nH]nc(C)c3c2)C(c2ccc(C(F)(F)F)cc2)CC(=O)N1 (centres undefined),5.26%,-0.05%,3.18%,3.65%,18%,3.53%,6.23%,1.45%,4.23%,0.75%
Nc1ncnc2occ(-c3ccc(NC(=O)Nc4cc(C(F)(F)F)ccc4F)cc3)c12,2.97% and -0.26%,0.43% and 1.7%,2.95% and 1.13%,-6.51% and -4.36%,–,6.91% and 2.48%,30% and 16.5%,7.71% and 2.55%,40.3% and 28.8%,-0.86% and -0.02%
O=C(Nc1n[nH]c2nnc(-c3cccnc3)cc12)C1CC1,1.25%,0.54%,0.56%,-0.51%,1.48%,0.68%,-0.29%,0.77%,2.11%,0.83%
CC1(C)CC(n2cnc(-c3ccc(F)cc3)c2-c2ccnc(N)n2)CC(C)(C)N1,1.48%,1.1%,1.23%,2.12%,3.51%,1.11%,2.81%,0.35%,0.79%,0.16%
CCCNc1cccc(-n2ncc3c(N/N=C/c4ccncc4)ncnc32)c1,9.23%,0.58%,9.44%,-0.14%,3.93%,31.2%,69.1%,37.6%,72.2%,0.04%
COc1cccc(-n2ncc3c(N/N=C/c4ccc(C(=O)NCCN(C)C)cc4)ncnc32)c1,18.4%,2.02%,16.8%,2.38%,11.5%,39.4%,72.9%,28.7%,67.5%,1.55%
CN1CCC(n2cnc(-c3ccc(F)cc3)c2-c2ccnc(NCCO)n2)CC1,6.04%,0.86%,2.05%,2.15%,5.49%,4.71%,15.9%,2.63%,8.42%,-0.26%
CNC(=O)c1sc(-n2cnc3cc(OC)c(OC)cc32)cc1OCc1ccccc1C(F)(F)F,3.64%,2.02%,3.13%,2.63%,2%,3.25%,4.03%,0.55%,2.13%,-0.7%
COc1cc(Nc2ncc(-c3ccccc3)o2)cc(OC)c1,2.48%,1.86%,3.56%,4.58%,5.97%,3.84%,10.8%,1.3%,12.4%,-1.15%
c1ccc(-c2n[nH]cc2-c2ccnc(-c3ccc(OCCn4ccnc4)cc3)c2)nc1,6.87%,1.49%,3.83%,2.12%,27.2%,0.75%,5.94%,0.5%,7.2%,-0.46%
